This passage reports Percent Effect results from ChEMBL document CHEMBL3988442, “University of Dundee, Small-Polar-MMV Screening Library” (2021).

In assay [1] the target is T1, Aspartate--tRNA(Asp/Asn) ligase (Mycobacterium tuberculosis (strain ATCC 25618 / H37Rv)) (UniProt P9WFW3). Also: in the data most compounds retested in dose-response had high values.
T1 sequence (whole entry): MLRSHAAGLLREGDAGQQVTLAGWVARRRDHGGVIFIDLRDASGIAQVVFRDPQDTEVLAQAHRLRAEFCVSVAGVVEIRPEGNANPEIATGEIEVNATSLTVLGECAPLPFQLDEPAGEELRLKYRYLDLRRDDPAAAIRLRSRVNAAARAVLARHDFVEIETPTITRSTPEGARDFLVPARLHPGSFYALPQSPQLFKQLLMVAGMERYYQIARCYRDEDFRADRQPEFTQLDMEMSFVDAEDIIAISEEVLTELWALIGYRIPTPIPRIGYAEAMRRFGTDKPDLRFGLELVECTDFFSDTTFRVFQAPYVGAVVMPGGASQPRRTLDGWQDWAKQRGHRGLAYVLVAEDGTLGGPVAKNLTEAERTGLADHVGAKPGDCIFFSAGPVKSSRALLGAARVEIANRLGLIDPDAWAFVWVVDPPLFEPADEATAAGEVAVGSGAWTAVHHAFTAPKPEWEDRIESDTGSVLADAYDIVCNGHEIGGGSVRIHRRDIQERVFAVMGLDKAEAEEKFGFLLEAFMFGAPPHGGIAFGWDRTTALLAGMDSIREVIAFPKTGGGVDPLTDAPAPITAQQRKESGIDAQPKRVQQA
Description: Assay for Asp RNA synthetase-1 from Mycobacterium tuberculosis. The format is functional. Details: scale not given: direction of the effect not stated beside the values. The settings on record: 30 µM.

The target in assay [2] is Shiga toxin 2 (Escherichia coli O157:H7) (UniProt P09385+P09386). The assay can be described thus: E. coli 0.157:H7 Shiga Toxin SOP - stx2 screening assay. Type of assay: functional. Set-up: scale not given: direction of the effect not stated beside the values. The settings on record: 30 µM.

Take `Cc1noc([C@@]23CCO[C@@H]2CCN(CC2CCOCC2)C3)n1`: the Percent Effect is 6.14% in assay [1] and -16.8% in assay [2].
The matching figures for `O=C(c1cc2c(s1)CCC2)N1CCCCC1Cn1cccn1` (stereo not given): 1.25% and 11.1%.
Turning to `Cc1nn(C)c(C)c1CCC(=O)N1CCCC1Cn1cccn1` (stereo not given), the values for the Percent Effect in assay [1] and in assay [2] were -0.943% and 2.75%, respectively.
Take `Cc1noc(C(C)C)c1C(=O)N1CCCN(Cc2cscn2)CC1`: the Percent Effect in assay [1] is -4.35%; in assay [2], -6.33%.
The corresponding values for `CN1CCN(CCCNC(=O)c2cc(Cl)c3c(c2)OCO3)CC1` are -5.91% and -42.5%.
The corresponding values for `COc1ccc(C2=CCN(C(=O)CN(C)CC(N)=O)CC2)cc1` are -2.46% and -18.1%.
The corresponding values for `NC(=O)C1CCN(c2nc3nccc(-c4ccccc4)c3c(=O)[nH]2)CC1` are -4.72% and -30.6%.
On to `O=C(O)[C@]12CCCN(Cc3ccccc3)C[C@H]1CN(c1ncccn1)C2`, for which the Percent Effect in assay [1] is 6.32%; in assay [2], -14.8%.
The corresponding values for `CO[C@@H]1CC[C@H]2[C@H]1OCCN2C(=O)c1ccc(C)o1` are 2.26% and -16.7%.
The matching figures for `CNC(=O)c1nc2c(s1)CCN(C(=O)c1cccnc1)CC2`: 2.01% and -18.2%.
The corresponding values for `Cc1ncncc1C(=O)Nc1cnn(CC(=O)NC2CCCC2)c1` are -6.25% and -10.6%.
For the molecule `CC(C)c1nnc2n1CCN(C(=O)CN1Cc3ccccc3C1=O)C2`, the Percent Effect in assay [1] is -0.233%; in assay [2], -25.5%.
The corresponding values for `O=S(=O)(CCNCc1cccc2c1OCCO2)N1CCOCC1` are -2.82% and -39%.
The matching figures for `CC(=O)N1CCCN(Cc2csc(-c3ncccn3)n2)CC1`: 5.15% and -13%.
As to `CN(C)c1ccc(C(=O)N2CCN(Cc3cscn3)CC2)cc1F`, the results for the Percent Effect in assay [1] and in assay [2] were 5.95% and -20.8%, respectively.
The matching figures for `CCc1nnc(CN2CCCC(c3cc(C(F)(F)F)[nH]n3)C2)o1` (stereo not given): 1.01% and -4.16%.
The corresponding values for `CCSCCNC(=O)C(c1cccc(C)c1)N(C)C` (stereo not given) are 0.569% and -22.9%.
Turning to `COc1cccc2c1OCC(C(=O)N(C)CCCc1cnn(C)c1)C2` (stereo not given), the figures for the Percent Effect in assay [1] and in assay [2] were 9.43% and -7.98%, respectively.
The corresponding values for `CC(NCc1ccc(F)cc1)c1ccc(OCC(=O)NC2CC2)cc1` (stereo not given) are 0.888% and -19.1%.
The matching figures for `CN(C)C(=O)C1CN(Cc2ccccc2)CCN(S(C)(=O)=O)C1` (stereo not given): -2.4% and -6.7%.
The matching figures for `CC(C)S(=O)(=O)NCC1CCCN(C(=O)c2ccc3c(c2)CCC3)C1` (stereo not given): 6.5% and 1.33%.
Turning to `O=C1C(NS(=O)(=O)c2cc(F)cc(F)c2)CCN1Cc1ccccc1` (stereo not given), the values for the Percent Effect in assay [1] and in assay [2] were -5.71% and 3.9%, respectively.
Consider `CC(C)COC(C)C(=O)NCc1cc(F)cc(F)c1` (stereo not given), for which the Percent Effect in assay [1] is -4.79%; in assay [2], 27.6%.
The corresponding values for `COc1cc(C)nc(N2CCN(C(=O)c3ccc(Cl)o3)CC2)n1` are 0.508% and 20%.
The corresponding values for `COc1ccc(CN2CCC3(CC(=O)N(c4cncnc4)C3)C2)cc1` (stereo not given) are 0.382% and -11.8%.
The corresponding values for `CCN1C(=O)C2(CCOCC2)c2cc(NC(=O)c3ccco3)ccc21` are -3.45% and -26.8%.
`O=C(c1ccc[nH]1)N1CCCC(c2cc(C(F)(F)F)[nH]n2)C1` (stereo not given): the Percent Effect in assay [1] was 3.68%; in assay [2], 36.4%.
For `COCC(=O)N1CCC(c2nccn2CC2CC2)CC1`, the Percent Effect was -0.435% in assay [1] and -12.6% in assay [2].
The matching figures for `Cc1cc(C[C@@H]2COC[C@@H]2NC(=O)Cn2c(=O)oc3ccccc32)on1`: -0.0288% and -25.4%.
The corresponding values for `CC(C)c1nc2n(n1)CC(NCc1nnc(C(C)C)o1)CC2` (stereo not given) are 5.81% and 19.6%.
With `CC(C)N1CCC(Cc2cc(-c3ccccc3C(=O)O)ncn2)CC1`, the results for the Percent Effect in assay [1] and in assay [2] were -0.134% and 8.23%, respectively.
The matching figures for `CCCN1CCCn2nc(CNC(=O)CCc3scnc3C)cc2C1`: -0.334% and 3.64%.
The matching figures for `COc1ccc(-c2nc(CN3CCN(CCO)CC3)co2)cc1`: -0.607% and -96.9%.
Consider `Cc1noc([C@H]2C[C@@H]3CCN(C(=O)C4CCOCC4)C[C@H]3O2)n1`, for which the Percent Effect in assay [1] is 1.08%; in assay [2], -0.561%.
The matching figures for `COc1ccc(Br)c(C(=O)NCCNc2ccc(C(F)(F)F)cn2)c1`: 7.7% and 23.3%.
As to `CN1CCN(C(=O)c2nc3c(o2)CN(C(=O)c2cccnc2)C3)CC1`, the Percent Effect in assay [1] was 2.23%; in assay [2] it was -53.6%.
The matching figures for `COc1cc(C(=O)N2CCC(c3n[nH]c(C4CC4)n3)CC2)ccc1C`: -0.859% and 3.06%.
Take `Cc1ccsc1C(=O)N1Cc2ccccc2C2(CCN(C)CC2)C1`: the Percent Effect in assay [1] was 5.26%; in assay [2], 5.47%.
The corresponding values for `CCc1nccn1C1CCCN(C(=O)Cc2ccc(OC)c(F)c2)C1` (stereo not given) are -7.86% and 4.47%.
For `O=C(CCCOc1ccccc1Cl)N1CCCC(n2cncn2)C1` (stereo not given), the results for the Percent Effect in assay [1] and in assay [2] were -3.9% and 19.3%, respectively.
As to `CC(OCC(F)(F)F)C(=O)NCc1ccc(-n2cncn2)nc1` (stereo not given), the Percent Effect is -3.63% in assay [1] and -8.85% in assay [2].
The matching figures for `Cc1ccc(C(=O)N2CCCC2c2nnc3n2CCCCC3)o1` (stereo not given): -0.223% and -7.29%.
`CN(CCn1cccn1)S(=O)(=O)N1CCCC1c1ccco1` (stereo not given): the Percent Effect stood at 4.31% in assay [1] and 20.4% in assay [2].
The matching figures for `CN(CC1CCCCO1)C(=O)c1ccnc(OC2CCC2)c1` (stereo not given): -2.11% and -8.22%.
The corresponding values for `Cc1nc(CN2C[C@@H]3CN(C(=O)c4cccn4C)C[C@@H]3C2=O)cs1` are -0.382% and -4.43%.
